The values that follow come from PubChem BioAssay (NCATS).

Molecules are shown by their SMILES. Inconclusive results are not listed. The source made the active and inactive calls. Calls come from the whole dose curve. Bridge positions count the residues as written; N and C are the ends. Square brackets hold non-standard residues; d marks the D form. Peptide text beside a SMILES is read from it. Orn = NCCC[CH](N)C(=O)O; Mpa = O=C(O)CCS

Experiment [1] in a line: Primary qHTS for inhibitors of SARS-S pseudo-typed particle cell entry (AID 1479145). For activity change, negative = inhibition: % is set by controls: 0 for no effect and ±100 for the full control effect. Note: nearly all actives have a fitted effect of over 45% in size. The following applies: outcome: dose series up to 57.1 µM unless noted. For orientation: In qHTS, concentration-response curves come from the screen itself.
The nature of experiment [2]: Primary qHTS for Huh7 cytotoxicity: counterscreen for inhibitors of MERS-S pseudotyped particle cell entry (AID 1479147). For activity change, negative = cytotoxicity: % is set by controls: 0 for no effect and ±100 for the full control effect. The following applies: outcome: dose series up to 57.1 µM unless noted.
Experiment [3] is described as follows: Primary qHTS for inhibitors of MERS-S pseudo-typed particle cell entry (AID 1479149). For activity change, negative = inhibition: % is set by controls: 0 for no effect and ±100 for the full control effect. Note: nearly all actives have a fitted effect of over 60% in size. The following applies: outcome: dose series up to 57.1 µM unless noted.
Experiment [4] can be described thus: Primary qHTS for Vero E6 cytotoxicity: counterscreen for inhibitors of SARS-S pseudo-typed particle cell entry (AID 1479150). For activity change, negative = cytotoxicity: % is set by controls: 0 for no effect and ±100 for the full control effect. The settings on record: outcome: dose series up to 57.1 µM unless noted.
Experiment [5] is described as follows: Cytotoxicity counterscreen for inhibitors of SARS-CoV-2 cell entry (AID 1645845). Note: nearly all actives have a fitted effect of over 50% in size. The settings on record: outcome: dose series up to 57.1 µM unless noted. Summed up: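 After a 15 min room-temperature ATPLite 1step step, luminescence reflected ATP remaining in HEK293-ACE2 cells exposed to compound for 1 h plus 48 h at 37 C, with percent activity set by cell and no-cell controls.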

Experiment [6] is described as follows: Primary qHTS to identify inhibitors of SARS-CoV-2 cell entry (AID 1645846). Note: nearly all actives have a fitted effect of over 45% in size. The following applies: SARS-CoV-2 pseudovirus cell entry assay, luminescence; activity change, negative = inhibition: at 57.1 µM (top of the series) unless noted. Summed up:
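Entry measured by luciferase signal 48 h after adding SARS-CoV-2-S pseudotyped MLV particles to HEK293-ACE2 cells preincubated 1 h with compounds. Normalisation: bald particles and spike particles.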

With `CC(=O)OC1CCC2(C)C(=CCC3C2CCC2(C)C(c4cccnc4)=CCC32)C1` (stereo not given), the Potency result in experiment [1], in experiment [2], in experiment [3], in experiment [4] and in experiment [5] was “inactive” each time. Moreover, the activity change, negative = inhibition in experiment [6] was -20%.
As for `OC[C@H]1O[C@@H](c2ccc(F)c(Cc3cc4ccccc4s3)c2)[C@H](O)[C@@H](O)[C@@H]1O`, the Potency entry in experiment [1], in experiment [2], in experiment [3], in experiment [4] and in experiment [5] was “inactive” in each case. Moreover, the activity change, negative = inhibition in experiment [6] is -24.7%.
As to `Nc1c(CC(=O)O)cccc1C(=O)c1ccccc1`, the Potency result in experiment [1], in experiment [2], in experiment [3], in experiment [4], in experiment [5] and in experiment [6] was “inactive” in each case.
`CN(Cc1ccccc1)C(=O)[C@H](NC(=O)c1cc2cc(NC(=O)c3ccccc3-c3ccc(C(F)(F)F)cc3)ccc2n1C)c1ccccc1`: the Potency entry in experiment [1], in experiment [2], in experiment [3], in experiment [4] and in experiment [5] was “inactive” throughout. In addition, the activity change, negative = inhibition in experiment [6] was -7.12%.
As to `CC(OC(=O)OC1CCCCC1)OC(=O)C1=C(CSc2nnnn2CCN(C)C)CS[C@@H]2[C@H](NC(=O)Cc3csc(N)n3)C(=O)N12` (stereo not given in full), the Potency entry in experiment [1], in experiment [2], in experiment [3], in experiment [4] and in experiment [5] was “inactive” in each case. For the same compound, the activity change, negative = inhibition in experiment [6] was -37%.
As to `CCCCCCCCCCCCCCCCOc1nc2ccc(C)cc2c(=O)o1`, the Potency result in experiment [1], in experiment [2], in experiment [3], in experiment [4] and in experiment [5] was “inactive” each time. The activity change, negative = inhibition in experiment [6] is -28.4%.
For `C/C=C(/C)C(=O)O[C@H]1C(C)=CC23C(=O)C(C=C(CO)[C@@H](O)[C@]12O)[C@H]1[C@@H](C[C@H]3C)C1(C)C` (stereo not given in full), the Potency entry in experiment [1], in experiment [2], in experiment [3], in experiment [4], in experiment [5] and in experiment [6] was “inactive” each time.
With `CCC(=O)NC[C@@H]1C[C@H]1c1cccc2c1CCO2`, the Potency result in experiment [1], in experiment [2], in experiment [3], in experiment [4] and in experiment [5] was “inactive” throughout. Besides, the activity change, negative = inhibition in experiment [6] is -21.9%.
With `CO[C@@H]1[C@@H](O[C@@H]2O[C@H](C)[C@@H](O[C@H]3C[C@@](C)(O)[C@H](O)[C@H](C)O3)[C@H](N(C)C)[C@H]2O)[C@@H](CC=O)C[C@@H](C)[C@@H](O[C@H]2CC[C@H](N(C)C)[C@@H](C)O2)/C=C/C=C/C[C@H](C)OC(=O)C[C@H]1O`, the Potency result in experiment [1], in experiment [2], in experiment [3], in experiment [4] and in experiment [5] was “inactive” each time. Moreover, the activity change, negative = inhibition in experiment [6] was -34.9%.
For the compound `CO[C@H]1/C=C\O[C@@]2(C)Oc3c(C)c(O)c4c(O)c(c(/C=N/N5CCN(C6CCCC6)CC5)c(O)c4c3C2=O)NC(=O)/C(C)=C\C=C/[C@H](C)[C@H](O)[C@@H](C)[C@@H](O)[C@@H](C)[C@H](OC(C)=O)[C@@H]1C`, the Potency entry in experiment [1], in experiment [2], in experiment [3], in experiment [4], in experiment [5] and in experiment [6] was “inactive” each time.
With `CC1CC2C3CCC4=CC(=O)C=CC4(C)C3(F)C(O)CC2(C)C1(O)C(=O)COC(=O)c1cccc(S(=O)(=O)O)c1` (stereo not given), the Potency result in experiment [1], in experiment [2], in experiment [3], in experiment [4] and in experiment [5] was “inactive” in each case. The activity change, negative = inhibition in experiment [6] amounted to 4.79%.
For the compound `Cn1c(=O)cc(N2CCCC(N)C2)n(Cc2ccccc2C#N)c1=O` (stereo not given), the Potency result in experiment [1], in experiment [2], in experiment [3], in experiment [4] and in experiment [5] was “inactive” each time. For the same compound, the activity change, negative = inhibition in experiment [6] is -28.9%.
`CC1(O)CCC(C(C)(C)O)CC1` (stereo not given): the Potency result in experiment [1], in experiment [2], in experiment [3], in experiment [4], in experiment [5] and in experiment [6] was “inactive” each time.
As for `NC(C(=O)NC1C(=O)N2C(C(=O)O)=C(CSc3cn[nH]n3)CSC12)c1ccc(O)cc1` (stereo not given), the Potency entry in experiment [1], in experiment [2], in experiment [3], in experiment [4] and in experiment [5] was “inactive” each time. In experiment [6], the activity change, negative = inhibition was -22%.
As for `CO[C@H]1O[C@@H]2O[C@@]3(C)CC[C@H]4[C@H](C)CC[C@@H]([C@@H]1C)[C@@]24OO3`, the Potency entry in experiment [1], in experiment [2], in experiment [3], in experiment [4] and in experiment [5] was “inactive” each time. The activity change, negative = inhibition in experiment [6] was -7.86%.
Take `CO[C@H]1C[C@@H]2CC[C@@H](C)[C@@](O)(O2)C(=O)C(=O)N2CCCC[C@H]2C(=O)O[C@H]([C@H](C)C[C@@H]2CC[C@@H](OCCO)[C@H](OC)C2)CC(=O)[C@H](C)/C=C(/C)[C@@H](O)[C@@H](OC)C(=O)[C@H](C)C[C@H](C)\C=C/C=C\C=C/1C`: the Potency result in experiment [1], in experiment [2], in experiment [3], in experiment [4] and in experiment [5] was “inactive” in each case. Moreover, in experiment [6], the activity change, negative = inhibition is -11.8% [at 27.1 µM].
Consider `CCCCC(=O)O`, for which the Potency result in experiment [1], in experiment [2], in experiment [3], in experiment [4] and in experiment [5] was “inactive” in each case. In addition, the activity change, negative = inhibition in experiment [6] was -20.8%.
On to `CCCCCCCCN=C(N)NC(N)=NCc1ccc(Cl)c(Cl)c1`, for which the Potency entry in experiment [1], in experiment [2], in experiment [3], in experiment [4] and in experiment [5] was “inactive” each time. Besides, the activity change, negative = inhibition in experiment [6] is -3.64%.
`O=C(O)CCCN1CCC(O[C@@H](c2ccc(Cl)cc2)c2ccccn2)CC1`: the Potency result in experiment [1], in experiment [2], in experiment [3], in experiment [4] and in experiment [5] was “inactive” each time. In experiment [6], the activity change, negative = inhibition was -17.2%.
On to `CC[C@H]1OC(=O)[C@H](C)[C@@H](O[C@H]2C[C@@](C)(OC)[C@@H](O)[C@H](C)O2)[C@H](C)[C@@H](O[C@@H]2O[C@H](C)C[C@H](N(C)C)[C@H]2O)C(C)(O)C[C@@H](C)/C(=N\OCOCCOC)[C@H](C)[C@@H](O)[C@]1(C)O` (stereo not given in full), for which the Potency entry in experiment [1], in experiment [2], in experiment [3], in experiment [4], in experiment [5] and in experiment [6] was “inactive” each time.
`CCCCCCCCCCCCCCCCCCCCCCCCCCCCO`: the activity change, negative = inhibition in experiment [1] was -10.7% [at 0.573 µM] (inactive). For the same compound, the outcome in experiment [2] is “inactive [at 0.573 µM]”; in experiment [3], “inactive [at 0.573 µM]”; in experiment [5] it was “inactive [at 0.702 µM]”; in experiment [6] it was “inactive [at 0.702 µM]”. The activity change, negative = cytotoxicity in experiment [4] was 3.84% [at 0.573 µM] (inactive).
For `CN(CCCCCCN(C)C(=O)Oc1ccc[n+](C)c1)C(=O)Oc1ccc[n+](C)c1`, the Potency entry in experiment [1], in experiment [2], in experiment [3], in experiment [4] and in experiment [5] was “inactive” in each case. Also, in experiment [6], the activity change, negative = inhibition was -28.5%.
Consider `NCCCC[C@H](NC(=O)[C@@H]1CCCN1C(=O)[C@@H]1CSSC[C@H](N)C(=O)N[C@@H](Cc2ccc(O)cc2)C(=O)N[C@@H](Cc2ccccc2)C(=O)N[C@@H](CCC(N)=O)C(=O)N[C@@H](CC(N)=O)C(=O)N1)C(=O)NCC(N)=O`, for which the Potency entry in experiment [1], in experiment [2], in experiment [3], in experiment [4] and in experiment [5] was “inactive” each time. Besides, the activity change, negative = inhibition in experiment [6] is -25.1%.
Regarding `CCCCC(=O)O[C@]1(C(=O)COC(C)=O)CC[C@H]2[C@@H]3CCC4=CC(=O)C=C[C@]4(C)[C@H]3[C@@H](O)C[C@@]21C`, the Potency result in experiment [1], in experiment [2], in experiment [3], in experiment [4] and in experiment [5] was “inactive” in each case. Also, the activity change, negative = inhibition in experiment [6] is -22.7%.
Regarding `CC(C)(CO)[C@@H](O)C(=O)NCCC(=O)NCCSSCCNC(=O)CCNC(=O)[C@H](O)C(C)(C)CO`, the Potency result in experiment [1], in experiment [2], in experiment [3], in experiment [4] and in experiment [5] was “inactive” each time. In experiment [6], the activity change, negative = inhibition is -13.3%.
For the compound `C[C@@H]1CC2C3C[C@H](F)C4=CC(=O)C=C[C@]4(C)[C@@]3(F)[C@@H](O)C[C@]2(C)[C@@]1(OC(=O)c1ccco1)C(=O)SCF` (stereo not given in full), the Potency result in experiment [1], in experiment [2], in experiment [3], in experiment [4] and in experiment [5] was “inactive” throughout. Further, the activity change, negative = inhibition in experiment [6] is 3.79%.
Take `C=C1CC2C3CCC4=CC(=O)C=C[C@]4(C)[C@@]3(F)[C@@H](O)C[C@]2(C)[C@@]1(O)C(=O)COC(C)=O` (stereo not given in full): the Potency entry in experiment [1], in experiment [2], in experiment [3], in experiment [4], in experiment [5] and in experiment [6] was “inactive” throughout.
In the case of `C[C@@H](O)[C@H]1C(=O)N2C(C(=O)O)=C(S[C@@H]3CN[C@H](C(=O)Nc4cccc(C(=O)O)c4)C3)[C@H](C)[C@H]12`, the Potency result in experiment [1], in experiment [2], in experiment [3], in experiment [4] and in experiment [5] was “inactive” each time. Moreover, the activity change, negative = inhibition in experiment [6] came out at 0.84%.
For the compound `CNCC(O)c1ccc(OC(=O)C(C)(C)C)c(OC(=O)C(C)(C)C)c1` (stereo not given), the Potency result in experiment [1], in experiment [2], in experiment [3], in experiment [4] and in experiment [5] was “inactive” in each case. Further, the activity change, negative = inhibition in experiment [6] is -25.4%.
Regarding `CCOc1ccc(CC2NC(=O)CCSSCC(C(=O)N3CCCC3C(=O)NC(CCCN)C(=O)NCC(N)=O)NC(=O)C(CC(N)=O)NC(=O)C(C(C)O)NC(=O)C(C(C)CC)NC2=O)cc1` (stereo not given) ([Mpa]Y(Et)ITNCP[Orn]G-NH2; disulfide 1-6; configuration not given here), the Potency entry in experiment [1], in experiment [2], in experiment [3], in experiment [4] and in experiment [5] was “inactive” throughout. Moreover, the activity change, negative = inhibition in experiment [6] is -38.4%.
